Screening data deposited in PubChem BioAssay by Broad Institute.
HDAC3 inh: blocks human histone deacetylase 3; actives 0.15% (n = 320,000); recombinant HDAC3, fluorogenic peptide/trypsin coupled, fluorescence; inhibition, % at 8.3 µM; O15379; in the data active = inhibition above about 26%, passing the limit was not always enough; inconclusive = no clear call, values can overlap the other calls
Keap1 Nrf2 FP: disrupts human Keap1 binding to Nrf2 peptide. inhibition, % at 9.4 µM. Q14145. AID 504523. Keap1 Kelch-Nrf2 peptide fluorescence polarization, 1536-well. actives 0.15% (n = 340,000); in the data active = inhibition above about 12%; inconclusive = no clear call, values can overlap the other calls; inactive = below about 7.3%;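 note: human Keap1 Kelch domain with fluorescein labeled Nrf2 9mer peptide probe; 0% = neutral control wells and 100% = peptide positive control; higher means more block of Keap1 binding to Nrf2 peptide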
Target sequence (Q14145 whole entry, looked up, the tested form may be a part): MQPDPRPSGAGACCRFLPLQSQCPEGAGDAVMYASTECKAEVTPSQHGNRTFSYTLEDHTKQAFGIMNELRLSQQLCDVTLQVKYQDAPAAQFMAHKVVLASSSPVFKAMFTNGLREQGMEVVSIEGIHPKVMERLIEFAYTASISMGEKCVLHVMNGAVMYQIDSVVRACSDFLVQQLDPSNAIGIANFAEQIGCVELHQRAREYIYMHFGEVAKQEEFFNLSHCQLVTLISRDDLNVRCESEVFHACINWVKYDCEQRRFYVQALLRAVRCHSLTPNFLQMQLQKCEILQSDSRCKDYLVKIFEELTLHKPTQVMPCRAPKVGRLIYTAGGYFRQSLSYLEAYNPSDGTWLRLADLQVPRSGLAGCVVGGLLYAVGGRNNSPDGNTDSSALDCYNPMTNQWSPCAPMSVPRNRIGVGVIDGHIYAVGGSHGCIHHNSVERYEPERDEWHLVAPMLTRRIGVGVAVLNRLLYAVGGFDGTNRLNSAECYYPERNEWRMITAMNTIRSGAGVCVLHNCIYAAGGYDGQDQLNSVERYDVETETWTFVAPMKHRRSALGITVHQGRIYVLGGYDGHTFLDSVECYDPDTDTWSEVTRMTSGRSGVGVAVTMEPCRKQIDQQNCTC
Glyco luc inh: blocks N-linked glycosylation in D54 reporter cells. D54 ERlucT glycosylation luciferase reporter, 24 h; percent of 100 nM tunicamycin response. reporter increase, % at 12.5 µM. actives 0.23% (n = 360,000). AID 588692;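 active = mean luciferase reporter signal, scaled so untreated is 0 and the glycosylation-blocking control 100, at or above a set limit in every replicate; inconclusive = mean reaches the limit but not every replicate does; inactive = mean below the limit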;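 note: luciferase carries N-glycosylation sites so blocking glycosylation raises the light; 0% = median of neutral control wells and 100% = median of 100 nM tunicamycin wells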
NSD2 inh: NSD2 (human) methyltransferase inhibition. AID 743445. NSD2 peptide methylation, AlphaScreen, 120 min. inhibition, % at 12.5 µM. actives 0.54% (n = 310,000). O96028; in the data active = inhibition above about 50%
C-LANA FP: inhibitors of KSHV LANA C-terminal domain DNA binding; MBP-C-LANA/FAM-LBS DNA binding, fluorescence polarization; inhibition, % at 9 µM; actives 0.078% (n = 340,000); AID 504423;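 active = highest replicate inhibition at or above 60% at 9 µM, even if other replicates fall short; inactive = all replicates below 60% inhibition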;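 note: 0% = neutral control wells and 100% = 4 µM acridine orange control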
CASP6 VEID inh: inhibitors of human caspase-6. P55212. purified caspase-6, Z-VEID-R110 cleavage fluorescence. inhibition, % at 12.5 µM. actives 0.53% (n = 350,000). AID 686996;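 active = mean inhibition across replicates at least about 35%, with every replicate also reaching that limit, limit read from the data; inconclusive = only one of the two criteria met; inactive = neither criterion met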;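 note: 0% = median of neutral control wells and 100% = no fluorescence left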
CASP1 counter: blocks human caspase-1 in a selectivity counter-screen | shares compounds with CASP6 VEID inh | activity change, negative = inhibition, % at 35 µM | 100 tested, under 10 active | purified caspase-1, Z-YVAD-R110 cleavage fluorescence;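 active = compounds lowering fluorescence whose fitted half-maximal concentration is no more than twice their top tested dose; inconclusive = flat fit with 30 to 70% inhibition, or poor fit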
Alpha artifact: counter-screen for NSD2 inhibitors: AlphaScreen artifacts; shares compounds with NSD2 inh; AID 1053174; actives 9.4% (n = 1,500); AC35, µM (highest dose often 10 µM), for inactives: at the highest dose activity change, negative = signal loss; AlphaScreen artifact counterscreen, preloaded methylated H4 peptide; call rule not given here
Active calls of the source: *; ? = inconclusive; nt = no result shown. Most compounds without a hit are left out; they make up all but 1.1% or so of the library.

SMILES	HDAC3 inh	Keap1 Nrf2 FP	Glyco luc inh	NSD2 inh	C-LANA FP	CASP6 VEID inh	CASP1 counter	others
COc1ccc(C(=O)OCC(=O)Nc2ncc([N+](=O)[O-])s2)cc1OC	6.7	-6.7	-1.9	-1.8	16.7	56.9*	-1.6
COc1ccc(CCCc2n[nH]c(=S)n2C)cc1C	-4.3	-2.7	3.5	52.3*	1.2	2.0	nt	Alpha artifact=-1.7%
N=c1c(S(=O)(=O)c2ccccc2)cc2c(=O)n3ccccc3nc2n1C1CCCC1	-3.0	-0.4	-1.1	-0.5	1.1	1.2	nt
O=C(CCCN1C(=O)/C(=C/c2ccco2)SC1=S)Nc1cccc(C(=O)O)c1	1.2	-0.2	-1.2	124.5*	60.3	55.3*	nt	Alpha artifact=-11.8%
CCCNC(=O)N1[C@@H]2Cn3c(ccc(-c4cccc(OC)c4)c3=O)[C@H]1[C@@H](C(=O)NC1CCC1)[C@@H]2CO	nt	nt	nt	nt	nt	2.5	nt
COc1ccc([N+](=O)[O-])cc1NC(=O)CCS(=O)(=O)c1ccc(Br)cc1	2.3	-0.1	3.1	-0.3	3.9	31.0	-1.6
O=C1CN(C(=O)COC(=O)c2ccc([N+](=O)[O-])s2)c2ccccc2N1	2.0	-2.9	9.0	59.8*	-1.8	nt	-1.4	Alpha artifact=-5.8%
CNc1c(N)n(Cc2ccccc2)c(=O)[nH]c1=O	-7.7	7.8	2.6	64.0*	27.8	nt	nt	Alpha artifact=-6.6%
Nc1c(NCc2ccccc2)c(=O)[nH]c(=O)n1Cc1ccccc1	-2.6	7.1	0.4	nt	16.7	nt	nt
Nc1c(O)cccc1C(=O)O	-3.4	1.1	3.9	nt	2.9	56.3*	3.8
O=C(NC1CCCCC1)C(C1CC1)N1CCc2ccccc2C1 (stereo unspecified)	nt	nt	1.5	nt	nt	-5.0	nt
Nc1cc2nn(-c3ccccc3)nc2cc1Cl	nt	-2.7	-4.5	52.2*	1.3	98.4*	2.0
N#C/C(C(N)=O)=c1/ccc2c(c1)N1C3=C(CCCC3)CC3CCCCC31N=2 (stereo unspecified)	5.3	nt	nt	50.3*	nt	nt	nt	Alpha artifact=5.45µM*
COc1ccc(S(=O)(=O)Nc2ccc3c(c2)C(=O)N([C@H](C)CO)C[C@H](C)[C@H](CN(C)C(=O)Nc2ccccc2)OCCCC[C@H](C)O3)cc1	nt	nt	nt	nt	nt	0.6	nt
O=C(O)CCc1ccc(-c2ccc(Br)cc2)n1CC(=O)O	3.2	1.7	0.4	nt	0.8	47.0*	9.8
Cc1cc(=O)[nH]c(SCC(=O)Nc2ccc(Cl)cc2)n1	nt	nt	nt	2.0	nt	nt	nt
C[C@@H]1CCCCO[C@H](CN(C)S(=O)(=O)c2ccc(Cl)cc2)[C@H](C)CN([C@@H](C)CO)C(=O)c2cc(NC(=O)NC3CCCCC3)ccc2O1	nt	nt	nt	nt	nt	-1.6	nt
O=C(CN1CCN(Cc2ccc3c(c2)OCO3)CC1)Nc1ccc(F)cc1	-1.9	-4.2	4.0	0.2	-0.2	nt	nt
CN(CC(=O)Nc1ccccc1Cl)C(=O)COC(=O)c1cccs1	?	-2.0	1.7	-3.6	-0.2	0.4	nt
CNC[C@@H]1Oc2c(NC(=O)C3CC3)cccc2C(=O)N([C@H](C)CO)C[C@@H]1C	nt	nt	nt	nt	nt	-2.0	nt
Nc1cc(S(=O)(=O)O)cc([N+](=O)[O-])c1O	2.5	-3.4	1.0	87.4*	80.9*	59.4*	-2.9	Alpha artifact=-5.5%
C[C@H](CO)N1C[C@H](C)[C@@H](CN(C)S(=O)(=O)c2cccs2)Oc2ccc(NC(=O)Cc3cn(C)c4ccccc34)cc2C1=O	nt	nt	nt	nt	nt	-1.1	nt
COc1ccccc1NC(=O)N1C[C@H]2[C@@H](c3ccccc31)[C@H](CO)N2C(=O)c1ccccc1	nt	nt	nt	nt	nt	-4.2	nt
Cc1ccc(C)c(NC(=O)CN(C)C(=O)c2cccc(-n3cccc3)c2)c1	5.3	1.0	1.7	12.2	5.7	59.0*	-0.6
O=S(=O)(O)c1cc(O)c2cc(Nc3ccccc3)ccc2c1	nt	0.1	-0.3	104.5*	93.1*	79.7*	13.4	Alpha artifact=6.4µM*
SMILES	HDAC3 inh	Keap1 Nrf2 FP	Glyco luc inh	NSD2 inh	C-LANA FP	CASP6 VEID inh	CASP1 counter	others
C#CCOc1ccc(/C=C2/C(=O)N(c3cccc(C(=O)O)c3)N=C2C)cc1OC	-2.2	2.6	0.5	3.1	0.5	33.8	nt
CN(CC(=O)Nc1ccccc1Cl)C(=O)COC(=O)c1ccc([N+](=O)[O-])s1	1.0	0.2	2.9	77.6*	0.9	99.4*	-3.8	Alpha artifact=-4.3%
CCC(C)NC(=O)CSc1ccc(NC(C)=O)cc1 (stereo unspecified)	-1.8	1.3	0.3	1.0	-0.5	nt	nt
CCCN1CNC(=S)N(c2ccc(C)cc2C)C1	1.7	1.1	0.6	-3.1	-1.3	-4.2	nt
O=C(O)Cc1ccc(-n2cccc2)cc1	1.7	6.9	-0.8	116.8*	17.7	69.7*	-0.8	Alpha artifact=-3.8%
CN(CC(=O)Nc1c(Cl)cccc1Cl)C(=O)c1cccc(-n2cccc2)c1	3.0	1.4	0.2	7.6	6.9	41.7*	2.5
NC(=O)NCC#Cc1ccc2c(c1)[C@]1(C(=O)N2)[C@H](C(N)=O)[C@H]2C(=O)O[C@H](c3ccccc3)[C@H](c3ccccc3)N2[C@@H]1c1ccccc1OCCO	nt	nt	nt	nt	nt	2.8	nt
CC(=O)Nc1ccc(NC(=O)C2(C)Cc3c(-c4cccc(NC(C)=O)c4)ccnc3O2)cc1 (stereo unspecified)	nt	nt	2.3	0.2	nt	0.8	nt
COCC#Cc1cnc2c(c1)C(=O)N([C@@H](C)CO)C[C@H](C)[C@@H](CN(C)C(=O)Nc1ccccc1F)O2	nt	nt	nt	nt	nt	2.6	nt
CCOc1ccc2nc3cc(NCc4ccc(OC)cc4)ccc3c(N)c2c1	?	-0.6	-20.7	-6.0	1.6	73.0*	3.2
CC(=O)c1ccc(NC(=S)NCCc2cccc(Cl)c2)cc1	2.3	4.5	0.3	53.4*	1.0	2.5	nt	Alpha artifact=-1.8%
CCCSC1=N/C(=C\c2ccc([N+](=O)[O-])o2)C(=O)S1	nt	-4.2	2.8	34.5	40.4	75.2*	-8.7
Cc1ccc(S(=O)(=O)Nc2ccc3c(c2)CC(=O)N([C@H](C)CO)C[C@H](C)[C@@H](CN(C)C)O3)cc1	nt	nt	nt	nt	nt	-0.4	nt
COc1ccc(CN(C)C[C@@H]2OCCCC[C@@H](C)Oc3ccc(NC(=O)CCC(F)(F)F)cc3C(=O)N([C@H](C)CO)C[C@H]2C)cc1	nt	nt	nt	nt	nt	-1.5	nt
COCC(=O)N1C[C@@H](C)[C@H](OC)CN(C)C(=O)c2ccc(NC(=O)c3ccccc3)cc2OC[C@H]1C	nt	nt	nt	nt	nt	0.3	nt
COc1ccccc1NC(=O)COC(=O)c1ccc([N+](=O)[O-])s1	3.8	-1.0	2.7	0.8	1.4	86.9*	-0.2
C[C@H](CO)N1C[C@H](C)[C@H](CN(C)C(=O)Cc2ccccn2)Oc2ncc(-c3cccc(C(=O)N(C)C)c3)cc2C1=O	nt	nt	nt	nt	nt	4.2	nt
CC(C)CC#Cc1ccc2c(c1)O[C@H](CN(C)C(=O)Cc1ccncc1)[C@H](C)CN([C@@H](C)CO)S2(=O)=O	nt	nt	nt	nt	nt	1.2	nt
O=[N+]([O-])c1c(Nc2ccccc2O)cc(Cl)c2nonc12	6.9	4.0	-8.1	1.2	-0.6	8.3	nt
O=C([C@@H]1[C@@H](CO)[C@@H]2Cn3c(cccc3=O)[C@@H]2N1CC1CC1)N1CCc2ccccc2C1	nt	nt	nt	nt	nt	-0.2	nt
CCOc1ccc(NC2=C(OC)C(=O)c3ccccc3C2=O)cc1	4.3	-5.5	-4.6	53.0*	3.2	nt	nt	Alpha artifact=3.74µM*
O=C(CCO)c1ccc(O)cc1	-4.3	-1.5	0.0	nt	58.4	75.3*	-0.4
